# Bioassay records deposited in PubChem BioAssay by National Center for Advancing Translational Sciences (NCATS).
# SARS PLpro yeast: qHTS of Yeast-based Assay for SARS-CoV PLP; S. cerevisiae expressing SARS-CoV PLpro, growth rescue; Potency, µM (highest dose often 32.9 µM), usual class: activators; 330,000 tested, 0.19% active; AID 485353, 2010; calls by dose curve; further: nearly all actives have a fitted effect of over 55% in size
# Pf growth 48h: Primary qHTS for delayed death inhibitors of the malarial parasite plastid, 48 hour incubation | P. falciparum luciferase growth in erythrocytes, 48 h | Potency, µM (series often up to 28.7 µM), usual class: inhibitors | 310,000 tested, 5.9% active
#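 First compound was added to culture medium, then infected red cells at 0.1% parasitemia and 2% hematocrit (final). After incubation at 37 C under 5% CO2, luciferase detection reagent was dispensed and light output recorded.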
# Pf growth 96h: Primary qHTS for delayed death inhibitors of the malarial parasite plastid, 96 hour incubation; P. falciparum luciferase reporter growth, 96 h; Potency, µM (series often up to 28.7 µM), actives largely listed as inhibitors; 320,000 tested, 6.9% active; AID 504834, 2011
#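 Infected RBCs, 2% Hct / 0.05% parasitemia final; luciferase-reporter P. falciparum; cpd 96 h, 37 C, 5% CO2; luciferase detection reagent; luminescence.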
# Sm TGR inh: qHTS Assay for the Inhibitors of Schistosoma Mansoni Peroxiredoxins. purified TGR, DTNB reduction, TNB absorbance 405 nm. Potency, µM (doses to about 114 µM), usual class: inhibitors. 360,000 tested, 3% active; further: nearly all actives have a fitted effect of over 60% in size
#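 Kinetic colorimetric format: TGR-catalysed, NADPH-driven DTNB reduction monitored via TNB absorbance. Enzyme dispensed at 20 nM; compound exposure 15 min at room temperature before reaction start.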
# A number is an active result; – = inactive; ? = inconclusive; · = not tested or not shown; [ ] = remark or other dose. A selection: hits, their analogues and other compounds. The true share with any hit is near 12%. Unless noted, the call rests on the fitted dose curve; in most records, active means well fitted curve in the direction sought with a large enough effect; inconclusive means small, poorly fitted or top-dose-only effect, or another doubt; inactive means no such curve, though single readings can be large; an effect the other way counts as inactive or inconclusive.
SMILES,SARS PLpro yeast,Pf growth 48h,Pf growth 96h,Sm TGR inh
COc1ccccc1CN1C[C@@H]2C[C@@H](c3[nH]c4ccc(C)cc4c3C)N3CCC[C@@]23C1=O,–,7.4µM,–,·
COc1ccc(C(C(=O)NC2CCCC2)N(Cc2ccccc2)C(=O)c2nsc(Cl)c2Cl)cc1 (stereo unspecified),–,?,?,–
COC(=O)[C@@]1(Cc2ccc(OC)cc2)[C@H]2c3cc(C(=O)N(C)C)n(CCc4ccc(OC)c(Br)c4)c3C[C@H]2CN1C(=O)c1ccccc1,–,2.1µM,2.1µM,–
Cc1cccc(S(=O)(=O)C(C#N)c2nc3ccccc3nc2N2CC(C)OC(C)C2)c1 (stereo unspecified),·,?,–,–
Cc1c(C(=O)NCCC2=CCCCC2)oc2ccc(S(=O)(=O)N3CCOCC3)cc12,–,12µM,–,–
O=C(Nc1ccccc1-c1nnn(CC(=O)N2CCCc3ccccc32)n1)c1ccco1,–,?,–,–
CCc1cccc(N2C(=O)CSC23C(=O)Nc2ccccc23)c1 (stereo unspecified),·,·,·,–
CCN(CC)c1ccc(NC(=O)c2ccc(=O)[nH]c2)cc1S(=O)(=O)Nc1ccccc1OC,–,10.4µM,6.57µM,–
CCC(NC(=S)NCc1ccc(F)cc1)c1ccccc1 (stereo unspecified),–,6.57µM,?,–
COc1ccc(-n2cc(CNCCCn3ccnc3)c(-c3cccc(F)c3)n2)cc1,–,1.47µM,–,–
COc1ccc(CN(C)C(=O)Cc2ccc(S(=O)(=O)N3CCOCC3)s2)cc1OC,–,–,–,–
Cc1ccc2[nH]c3c(N4CCOCC4)ncnc3c2c1,–,?,?,–
S=c1[nH]nc(CN2CCCC2)n1Cc1ccccc1,–,–,–,–
Cc1ccc(C)c(Nc2nc3ccccc3n3cnnc23)c1,–,–,?,–
CCOC(=O)c1ccc(NC(=O)c2cccc(S(=O)(=O)N3c4ccccc4CC3C)c2)s1 (stereo unspecified),–,12µM,?,–
CC(C)(C)c1cc(/C=C2\NC(=O)NC2=O)cc(C(C)(C)C)c1O,–,?,–,1.1µM
COc1cc(CN(CCN(C)C)Cc2ccccc2)ccc1OCc1ccccc1,–,?,?,–
CCOc1ccc(CNC(=O)c2cnc(SC)nc2C)cc1,·,·,·,–
COc1ccc(C(=O)N2CCC(C(=O)Nc3ccccc3Cl)CC2)cc1,·,·,·,–
O=C(NC(=S)Nc1cc(-c2nc3ccccc3[nH]2)ccc1Cl)c1ccc2c(c1)OCO2,–,4.7µM,?,–
CC(C)(C)NC(=O)C(c1ccncc1)N(C(=O)Cn1nnc(-c2ccc(F)cc2)n1)c1ccccc1 (stereo unspecified),–,–,–,?
Cc1cc(C)n2nc(C(=O)N3CCN(c4ccc([N+](=O)[O-])cc4)CC3)nc2n1,–,?,5.9µM,–
O=c1[nH]cc(S(=O)(=O)NCc2ccccc2)c(=O)[nH]1,–,–,–,–
O=C(Nc1ccon1)c1ccc(S(=O)(=O)N2CCCCCC2)cc1,–,9.28µM,?,–
COc1cc(CNc2ccc(C(=O)O)cc2)cc(Br)c1OCC(=O)NC(C)(C)C,–,–,–,–
SMILES,SARS PLpro yeast,Pf growth 48h,Pf growth 96h,Sm TGR inh
O=C(OCC(=O)N1c2ccccc2Sc2ccccc21)C1CC(=O)N(Cc2ccco2)C1 (stereo unspecified),–,–,–,28.2µM
COc1ccc(C(=O)N/C(=C/c2ccc(Cl)cc2)C(=O)Nc2ccc(C(=O)O)cc2)cc1,–,–,?,–
CCN(CC)CCNC(=O)c1ccc(Cn2c(=O)c3cccn3c3cccnc32)cc1,·,·,·,–
Cc1cccc(NC(=O)CN2c3ccccc3S(=O)(=O)c3ccccc32)c1C,·,·,·,–
Cc1ccc[n+](CC(=O)Nc2c(Cl)cc(Cl)cc2Cl)c1,–,–,–,–
CCN(c1ccc(NC(=O)c2ccc(N3CCCC3=O)cc2)cc1)C(C)C,–,?,?,–
COc1cc(CN2CCC(C(=O)N3CCCC(C)C3)CC2)cc(OC)c1O (stereo unspecified),–,–,·,10µM
COc1ccc2c(c1)-c1c(ssc1=S)C(C)(C)N2C(=O)CSC1=NCCS1,–,–,–,–
Cc1ccc(Cn2c(CNC(=O)c3ccccc3Br)nc3cccnc32)cc1,·,·,·,–
CC(=O)NCCc1nc2cc(NS(=O)(=O)c3ccc(Cl)cc3)ccc2n1C,–,–,?,–
COC(=O)c1ccc(SCC(=O)NCc2ccccc2)c([N+](=O)[O-])c1,–,·,2.6µM,–
O=C(Nc1cc(Cl)cc(Cl)c1)c1cc(S(=O)(=O)N2CCC3(CC2)OCCO3)ccc1F,·,·,·,–
Cc1ccc(-n2cc(CN3CCN(C(=O)c4ncn[nH]4)CC3)c(-c3ccc(F)cc3)n2)cc1,–,11.7µM,14.7µM,–
CCSc1nnc([C@H](Cc2ccccc2)NC(=O)OC(C)(C)C)o1,–,–,·,–
CCOC(=O)C1CCN(C(=O)CSc2n[nH]c(-c3ccc(OC)cc3)n2)CC1,·,·,·,–
COc1ccc2c3c(c(=O)oc2c1)C1O[C@](c2ccsc2)(Cc2ccccc21)O3,–[6.58 µM],?,?,?
Cc1cc(C)c(NC(=S)N(CCN(C)C)Cc2cccs2)c(C)c1,–,–,3.29µM,–
Cc1cc(C(=O)N/N=C/c2cc(Br)cc(Br)c2OC(=O)c2ccccc2)n[nH]1,–,?,–,–
COc1cc(C2NC(=S)NC3=C2CCc2ccccc23)cc(OC)c1OC (stereo unspecified),–,?,?,–
O=C(Cn1cncn1)N/N=C/c1cccc(Cl)c1,–,–,–,–
Clc1ccc(CNc2ccc3nnc(-c4ccccc4)n3n2)cc1,–,?,–,–
O=c1c2ccccc2nc2oc3ccccc3n12,–,–,13µM,–
COc1ccc(COc2cc(-c3cccc(OC)c3)nc3ccc(NC(=O)c4ccc(C)cc4)cc23)cc1,–,?,3.3µM,–
COc1ccccc1OCC(=O)Nc1nnc(-c2ccco2)s1,–,–,–,32µM
O=c1[nH]c(=O)n(-c2cccc(Cl)c2)c(O)c1/C=N/c1ccccn1,–,–,?,79µM
SMILES,SARS PLpro yeast,Pf growth 48h,Pf growth 96h,Sm TGR inh
Cc1ccc(CCNC(=O)CNC(=S)N(Cc2ccccc2)Cc2cccnc2)cc1,–,?,–,–
O=C(COC(=O)c1cncc(Br)c1)NCc1ccc(F)cc1,–,–,–,–
C=CCn1c(SCc2c(C)noc2C)nc2sc(C)c(C)c2c1=O,–,·,9.28µM,–
O=C(COC(=O)c1cc2ccccc2cc1O)NC(=O)NCc1ccco1,–,–,–,44.7µM
CCCCCCC(=O)Oc1ccc(N2C(=O)CCC2=O)cc1,–,–,?,–
CCN1C(=NCCc2cccs2)N[C@@H](CCc2ccccc2)[C@H](C(=O)NCCc2cccs2)[C@H]1C,–,1.5µM,–,–
